Results with a measured potency or affinity are listed apart. Calls of active or inactive are those of the source.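 Rule for the calls: active = signal drop with fitted half-maximal dose at most twice the top valid dose, active in every repeat; inconclusive = repeats disagree, or flat partial inhibition, or poor fit; inactive = inactive in every repeat, including opposite effects.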
Biological target: Caspase-3 (Homo sapiens) (UniProt P42574)
Assay: human caspase-3 protease activity blockade – biochemical, fluorescence, cherry-picked samples, selectivity assay for caspase-6 allosteric inhibitor project, dose response (AID 743291)
Conditions: Recombinant caspase-3, Z-DEVD-R110 cleavage fluorescence; series mostly up to 35 µM

Chain of Caspase-3 (Homo sapiens) (P42574 whole entry, looked up): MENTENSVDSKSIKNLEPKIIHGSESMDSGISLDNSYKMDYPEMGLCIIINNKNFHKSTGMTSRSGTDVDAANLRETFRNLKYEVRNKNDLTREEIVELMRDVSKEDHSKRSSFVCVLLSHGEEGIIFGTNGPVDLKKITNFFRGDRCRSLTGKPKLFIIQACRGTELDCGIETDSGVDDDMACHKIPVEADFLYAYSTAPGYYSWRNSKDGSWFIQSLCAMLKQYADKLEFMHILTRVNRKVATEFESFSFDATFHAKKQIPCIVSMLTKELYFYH

| SMILES | outcome |
| --- | --- |
| COc1cc(NC(C)CCCNC(C)C)c2ncccc2c1OC (stereo not drawn) | inactive |
| O=c1[nH]c(Nc2ccc(F)cc2)cc2ccccc12 | inactive |
| COc1cc(NCCCCC(C)N)c2nccc(C)c2c1 (stereo not drawn) | inactive |
| O=C(O)C1Nc2c(Cl)cc(Cl)c(Cl)c2C2C=CCC12 (stereo not drawn) | inactive |
| COc1cc(NC(=O)COC(=O)c2ccc([N+](=O)[O-])s2)cc(OC)c1OC | inactive |
| COCCN(C(=O)COC(=O)c1cc2c(s1)CCC2)c1c(N)n(Cc2ccccc2)c(=O)[nH]c1=O | inactive |
| O=C(O)CCc1ccc(-c2ccc(Br)cc2)n1CC(=O)O | inactive |
| COc1cc(NC(C)CCCN)c2ncccc2c1 (stereo not drawn) | inactive |
| Cc1cccc(NC(=O)CNC(=O)c2cccc(-n3cccc3)c2)c1C | inactive |
| COc1ccc([N+](=O)[O-])cc1NC(=O)CCS(=O)(=O)c1ccc(Br)cc1 | inactive |
| COc1ccc(C(=O)OCC(=O)Nc2ncc([N+](=O)[O-])s2)cc1OC | inactive |
| CCCCN(C(=O)c1cccc(-n2cccc2)c1)c1c(N)n(CCC)c(=O)[nH]c1=O | inactive |
| [O-][n+]1onc2c1CCc1c-2nn(-c2ccccc2Cl)[n+]1[O-] | inactive |
| O=C(COC(=O)c1ccccc1)Nc1ncc([N+](=O)[O-])s1 | inactive |
| Nc1cc2c(cc1Br)[nH]c(=O)c1ccccc12 | inactive |
| CCOC(=O)c1sc2nc(OCCN3CCOCC3)cc(C)c2c1N | inactive |
| Cn1cnnc1SCC(=O)Nc1ncc([N+](=O)[O-])s1 | inactive |
| COCCn1c2nc(=O)n(-c3ccccc3)c(=O)c-2nc2ccccc21 | inactive |
| O=C(O)CC(CCc1ccccc1)OC1OC(CO)C(O)C(O)C1O (stereo not drawn) | inactive |

| SMILES | outcome |
| --- | --- |
| Oc1cc(O)cc(C=Cc2ccc(O)c(O)c2)c1 | inactive |
| O=c1ccc2c(-c3ccccc3S(=O)(=O)O)c3ccc(O)c(O)c3oc-2c1O | inactive |
| Oc1cc2c(cc1O)[C@H]1c3ccc(O)c(O)c3OC[C@@]1(O)C2 | inactive |
| O=c1[nH]c(Nc2ccccc2Cl)cc2ccccc12 | inactive |
| Cc1ccc(NC(=O)CN(C)C(=O)c2cccc(-n3cccc3)c2)cc1 | inactive |
| O=C(C[C@@H]1C[C@H]2c3cc(NC(=O)NC4CCCCC4)ccc3O[C@H]2[C@H](CO)O1)NCc1ccccn1 | inactive |
| Cc1ccc(S(=O)c2ccc([N+](=O)[O-])c3nonc23)cc1 (stereo not drawn) | inactive |
| Cc1oc2c(cc(NS(=O)(=O)c3ccc(C(C)C)cc3)c3ccccc32)c1C(=O)O | inactive |
| Cc1ccc(S(=O)(=O)Nc2csc(C)c2C(=O)O)cc1 | inactive |
| O=C(O)C1CCCCC1C(=O)Nc1cccc(Br)c1 (stereo not drawn) | inactive |
| O=C1CN(C(=O)COC(=O)c2ccc([N+](=O)[O-])s2)c2ccccc2N1 | inactive |
| O=c1cc2c(=O)oc3cc(O)c(O)oc3c2c(O)c1O | inactive |
| Nc1ccc(Nc2ccccc2)c(S(=O)(=O)O)c1 | inactive |
| O=c1c(O)cccc2cc(O)c(O)c(O)c12 | inactive |
| Cc1c(NC(=O)C(C)OC(=O)c2ccc([N+](=O)[O-])s2)c(=O)n(-c2ccccc2)n1C (stereo not drawn) | inactive |
| CCCc1nc2c(=O)n(C)c(=O)nc-2n(C)n1 | inactive |
| O=S(=O)(O)c1cc(O)c2cc(Nc3ccccc3)ccc2c1 | inactive |
| Cc1c(CCC(=O)O)c(=O)oc2c(C)c(OCc3ccccc3Cl)ccc12 | inactive |
| O=C(c1cccc(-n2cccc2)c1)N1CCN(S(=O)(=O)c2ccccc2)CC1 | inactive |
